The record followed here is PubChem BioAssay (NCATS).

Structures are written as SMILES. Inconclusive results are not listed. Activity calls are given as the source filed them. Calls come from the whole dose curve.
Potency is the fitted concentration of half-maximal effect.

This assay is described as follows: Primary qHTS to identify inhibitors of SARS-CoV-2 cell entry (AID 1645846). Note: nearly all actives have a fitted effect of over 45% in size. Particulars: SARS-CoV-2 pseudovirus cell entry assay, luminescence; activity change, negative = inhibition: at 57.1 µM (top of the series) unless noted. The procedure, abridged: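 Inhibition of spike-mediated entry was scored in human ACE2-transfected Expi293F cells. Particles were MLV-pseudotyped with Wuhan-Hu-1 S carrying a 19-aa C-terminal deletion; signal was luciferase after two days, scaled between spike PP and fusion-protein-free PP.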
Background: In qHTS, concentration-response curves come from the screen itself.
As for `c1ccc2c(-c3cnn4cc(-c5ccc(OCCN6CCOCC6)cc5)cnc34)ccnc2c1`, the “outcome” value was “inactive [at 27.1 µM]”.

Take `O=C1NC(=O)/C(=C\c2ccc(-c3ccc(F)cc3)o2)S1`: the molecule was called inactive.

Consider `CC(C)C[C@H](NC(=O)[C@H](Cc1ccccc1)NC(=O)OCc1ccccc1)C(=O)C=O`, for which the Potency was 14.1 µM (active).

With `Cc1nc2ccc(-n3ncc(C(=O)c4cc5ccccc5[nH]4)c3N)cc2[nH]1`, the Potency was 11.2 µM (active).

Consider `COCCN1CCN(Cc2ccc(-c3n[nH]c4c3C(=O)c3c(NC(=O)NN5CCOCC5)cccc3-4)cc2)CC1`, for which the activity change, negative = inhibition was -93.4%.

Take `Nc1nc(Nc2ccc3c(c2)CC[C@@H](N2CCCC2)CC3)nn1-c1cc2c(nn1)-c1ccccc1CCC2`: the Potency was 12.6 µM (active).

Take `CC(C)(O)CNc1ncc(-c2ccnc(Nc3ccncc3)n2)c(CC2CC2)n1`: the Potency is 10 µM (active).
